Test results reported in PubChem BioAssay (NCI).
The panel holds about 83,000 compounds, 20% with a hit somewhere; the sample as a whole holds those more often.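 Compound tested at a single concentration for 48 hours in 96-well plates; a percent growth value below 10 was scored as active.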 Values without a mark were called inactive. The source made the active and inactive calls.

Key:
Assay in all cases: NCI-60 one-dose screen, 48 h (100 = growth as untreated, 0 = no growth, -100 = all killed)
Conditions in all cases: 10 µM unless noted
[1] = test system: NCI-H23 lung
[2] = test system: NCI-H226 lung
[3] = test system: NCI-H322M lung
[4] = test system: HOP-62 NSCLC
[5] = test system: NCI-H460 lung
[6] = test system: HOP-92 NSCLC
[7] = test system: NCI-H522 lung
[8] = test system: A549/ATCC NSCLC
[9] = test system: 786-0 renal
[10] = test system: COLO 205 colon

`CN(C)c1ncnc2c1cnn2C` showed a growth [1] of 103%, a growth [2] of 98.9% and a growth [3] of 102%. The growth [4] was 95.8%, the growth [5] was 103% and the growth [6] was 89.2%. For the same compound, the growth [7] was 106%, the growth [8] was 93.9% and the growth [9] was 99%. It also gave a growth [10] of 107%.
`O=C(OCc1ccccc1)n1nnc2ccccc21` was tested, and the growth [1] was 115%, the growth [2] was 108% and the growth [3] was 105%. It also gave a growth [4] of 110%, a growth [5] of 109% and a growth [6] of 116%. For the same compound, the growth [7] was 100%, the growth [8] was 102% and the growth [9] was 98.7%. It also gave a growth [10] of 111%.
For `CSc1nsc(N)n1`, the growth [1] was 97.9%, the growth [2] was 103% and the growth [3] was 87.9%. For the same compound, the growth [4] was 90%, the growth [5] was 97.3% and the growth [6] was 95.6%. The growth [7] was 90.3%, the growth [8] was 92% and the growth [9] was 106%. For the same compound, the growth [10] was 99.4%.
With `O=C1CSc2ccccc2N1` the growth [1] was 99.8%, the growth [2] was 111% and the growth [3] was 109%. For the same compound, the growth [4] was 101%, the growth [5] was 107% and the growth [6] was 83.9%. It also gave a growth [7] of 104%, a growth [8] of 96.5% and a growth [9] of 117%. The growth [10] was 108%.
In the case of `N=C(N)c1nn(C2OC(CO)C(O)C2O)c2nc[nH]c(=O)c12` (stereo not given), the growth [1] is reported as -34.1% (active), the growth [2] is reported as 13.5% and the growth [3] is reported as 6.64% (active). The growth [4] was -12% (active), the growth [5] was 2.95% (active) and the growth [6] was -23.5% (active). For the same compound, the growth [7] was 11.5%, the growth [8] was 19.1% and the growth [9] was -2.36% (active). For the same compound, the growth [10] was -11.5% (active).
For `Nc1ncnc(Nc2ccccc2)n1`, the growth [1] was 101%, the growth [2] was 104% and the growth [3] was 104%. It also gave a growth [4] of 119%, a growth [5] of 107% and a growth [6] of 84.5%. For the same compound, the growth [7] was 99.4%, the growth [8] was 104% and the growth [10] was 110%.
In the case of `NC(CSSCC(N)C(=O)O)C(=O)O` (stereo not given), the growth [1] is reported as 20.2%, the growth [2] is reported as -9.33% (active) and the growth [3] is reported as 36.6%. For the same compound, the growth [4] was 15.7%, the growth [5] was 42.5% and the growth [6] was 17.3%. The growth [7] was -6.34% (active), the growth [8] was 36.7% and the growth [10] was -19.2% (active).
Work on `O=C(O)c1c[nH]c2ccccc2c1=O` yielded a growth [1] of 96.5%, a growth [2] of 105% and a growth [3] of 94%. For the same compound, the growth [4] was 94.9%, the growth [5] was 105% and the growth [6] was 87%. The growth [7] was 93.1%, the growth [8] was 104% and the growth [9] was 97.8%. For the same compound, the growth [10] was 95.3%.
For `COc1cccc(N=CNc2cccc(OC)c2)c1`, the growth [1] was 98.3%, the growth [2] was 99.7% and the growth [3] was 96%. For the same compound, the growth [4] was 103%, the growth [5] was 109% and the growth [6] was 93.5%. The growth [7] was 85.6%, the growth [8] was 92.4% and the growth [9] was 98.8%. It also gave a growth [10] of 107%.
`NC(=S)N/N=C/c1ccc(Cl)cc1` gave a growth [1] of 98.1%, a growth [2] of 97.5% and a growth [3] of 104%. For the same compound, the growth [4] was 113%, the growth [5] was 106% and the growth [6] was 91%. The growth [7] was 87.8%, the growth [8] was 106% and the growth [9] was 104%. It also gave a growth [10] of 131%.
With `C=CC(C)C(C)(C)O` (stereo not given) the growth [1] was 108%, the growth [2] was 98.8% and the growth [3] was 98.3%. The growth [4] was 102%, the growth [5] was 102% and the growth [6] was 105%. The growth [7] was 94.4%, the growth [8] was 94.6% and the growth [9] was 89.4%. The growth [10] was 110%.
`CC(=O)O[C@H]1CC[C@]2(C)C3=C(C(=O)C[C@H]2C1(C)C)[C@]1(C)CC[C@H]([C@H](C)CCC(=O)O)[C@@]1(C)CC3=O` showed a growth [1] of 98.3%, a growth [2] of 107% and a growth [3] of 105%. For the same compound, the growth [4] was 95.4%, the growth [5] was 89.8% and the growth [6] was 107%. It also gave a growth [7] of 81.8%, a growth [8] of 101% and a growth [9] of 107%. For the same compound, the growth [10] was 103%.
For `Oc1cccnc1CN1CCCC1`, the growth [1] was 100%, the growth [2] was 97.9% and the growth [3] was 102%. It also gave a growth [4] of 111%, a growth [5] of 107% and a growth [6] of 79.7%. It also gave a growth [7] of 97.1%, a growth [8] of 98.2% and a growth [10] of 103%.
With `C[n+]1cc2cc3c(cc2c2ccccc21)OCO3` the growth [1] was 42.7%, the growth [2] was 55.3% and the growth [3] was 39%. It also gave a growth [4] of 33.7%, a growth [5] of 59.2% and a growth [6] of 82%. For the same compound, the growth [7] was 30.8%, the growth [8] was 15.1% and the growth [9] was 51.4%. The growth [10] was 75.6%.
`COc1ccc2c(Cl)cc(NC(=O)Nc3c(C)cccc3C)nc2c1` was tested, and the growth [1] was 96.9%, the growth [2] was 4.58% (active) and the growth [3] was 54%. The growth [4] was 6.88% (active), the growth [5] was 31.4% and the growth [6] was 41.3%. It also gave a growth [7] of 78.1%, a growth [8] of 43.3% and a growth [9] of 21%. It also gave a growth [10] of 58.7%.
Compound `O=C(NCc1ccccc1)/C(=C/c1ccccc1)NC(=O)c1ccccc1` has a growth [1] of 104%, a growth [2] of 98% and a growth [3] of 104%. It also gave a growth [4] of 104%, a growth [5] of 103% and a growth [6] of 85.8%. It also gave a growth [7] of 90%, a growth [8] of 85.4% and a growth [9] of 112%. It also gave a growth [10] of 110%.
For `Oc1cccc(CNC2CCCCC2)c1`, the growth [1] was 107%, the growth [2] was 102% and the growth [3] was 129%. The growth [4] was 111%, the growth [5] was 116% and the growth [6] was 97.5%. For the same compound, the growth [7] was 90.4%, the growth [8] was 101% and the growth [9] was 102%. It also gave a growth [10] of 120%.
In the case of `COc1ccc(C2CCCCC2=O)cc1` (stereo not given), the growth [1] is reported as 108%, the growth [2] is reported as 113% and the growth [3] is reported as 113%. For the same compound, the growth [4] was 95.5%, the growth [5] was 108% and the growth [6] was 98.9%. The growth [8] was 104%, the growth [9] was 105% and the growth [10] was 104%.
For `CC(=O)C1C(=O)C(=O)N(c2ccc(Cl)c(Cl)c2)C1=O` (stereo not given), the growth [1] was 90.3%, the growth [2] was 106% and the growth [3] was 108%. For the same compound, the growth [4] was 89.3%, the growth [5] was 109% and the growth [6] was 116%. The growth [7] was 103%, the growth [8] was 113% and the growth [9] was 102%. The growth [10] was 103%.
Work on `CCCCN(C=S)CCCC` yielded a growth [1] of 103%, a growth [2] of 87.4% and a growth [3] of 105%. It also gave a growth [4] of 81.3%, a growth [5] of 101% and a growth [6] of 93.8%. For the same compound, the growth [7] was 91.6%, the growth [8] was 86.4% and the growth [9] was 101%. The growth [10] was 99.1%.
For `O=C(NCc1ccco1)Nc1cccc2c(NC(=O)NCc3ccco3)cccc12`, the growth [1] was 75.5% [100 µM], the growth [2] was 112% [100 µM] and the growth [3] was 120% [100 µM]. It also gave a growth [4] of 104% [100 µM], a growth [5] of 111% [100 µM] and a growth [6] of 124% [100 µM]. It also gave a growth [7] of 36.5% [100 µM], a growth [8] of 108% [100 µM] and a growth [9] of 104% [100 µM]. It also gave a growth [10] of 71.4% [100 µM].
Compound `CCOc1ccc(NC(=S)N2CCC(CCCC3CCN(C(=S)Nc4ccc(OCC)cc4)CC3)CC2)cc1` has a growth [1] of 75.8%, a growth [2] of 77.1% and a growth [3] of 100%. It also gave a growth [4] of 104%, a growth [5] of 91.5% and a growth [6] of 59.2%. For the same compound, the growth [7] was 77.7%, the growth [8] was 83.3% and the growth [10] was 110%.
`C=CCNC(=S)N/C=C(/C(=O)c1ccccc1)c1ccccc1` gave a growth [1] of 97.4%, a growth [2] of 104% and a growth [3] of 111%. It also gave a growth [4] of 96.7%, a growth [5] of 104% and a growth [6] of 95.7%. The growth [7] was 109%, the growth [8] was 103% and the growth [9] was 111%. For the same compound, the growth [10] was 95.3%.
In the case of `CC(=O)Nc1ccc(C(=O)c2ccc(S(=O)(=O)Nc3ccccc3)cc2)cc1`, the growth [1] is reported as 231%, the growth [2] is reported as 102% and the growth [3] is reported as 73.2%. It also gave a growth [4] of 100%, a growth [5] of 97.8% and a growth [6] of 74.2%. It also gave a growth [7] of 84.4%, a growth [8] of 81.3% and a growth [9] of 156%. For the same compound, the growth [10] was 92.4%.
With `Cc1ccc(C(C)C)c(OCC(=O)O)c1` the growth [1] was 107%, the growth [2] was 105% and the growth [3] was 107%. It also gave a growth [4] of 101%, a growth [5] of 107% and a growth [6] of 98%. It also gave a growth [7] of 111%, a growth [8] of 90.8% and a growth [9] of 102%. It also gave a growth [10] of 107%.
`ClCC(Cl)[C@@H]1CC2C=CC1C2` (stereo not given in full) was tested, and the growth [1] was 102%, the growth [2] was 91.7% and the growth [3] was 108%. For the same compound, the growth [4] was 109%, the growth [5] was 113% and the growth [6] was 99.7%. For the same compound, the growth [7] was 99.6%, the growth [8] was 89.1% and the growth [9] was 94.4%. The growth [10] was 127%.
`CCCCn1cnc2c(=O)[nH]cnc21` showed a growth [1] of 106%, a growth [2] of 107% and a growth [3] of 104%. The growth [4] was 105%, the growth [5] was 119% and the growth [6] was 89.3%. The growth [7] was 98.6%, the growth [8] was 107% and the growth [9] was 105%. For the same compound, the growth [10] was 111%.
For `CCCC1OC(c2ccco2)OCC1CC` (stereo not given), the growth [1] was 96.8%, the growth [2] was 111% and the growth [3] was 102%. The growth [4] was 105%, the growth [5] was 113% and the growth [6] was 105%. The growth [7] was 80.5%, the growth [8] was 87.5% and the growth [9] was 105%. The growth [10] was 106%.
Work on `Cc1cc(=O)n(Nc2ccccc2)c(O)c1C#N` yielded a growth [1] of 97.4%, a growth [2] of 94% and a growth [3] of 92.4%. It also gave a growth [4] of 86%, a growth [5] of 105% and a growth [6] of 102%. For the same compound, the growth [7] was 100%, the growth [8] was 106% and the growth [9] was 101%. For the same compound, the growth [10] was 104%.
`O=C(CCl)Nc1ccccc1SCc1cc(Cl)cc2c1OCOC2` was tested, and the growth [1] was 82.7%, the growth [2] was 82.8% and the growth [3] was 89.7%. The growth [4] was 100%, the growth [5] was 105% and the growth [6] was -6.11% (active). The growth [7] was -74.8% (active), the growth [8] was 96.5% and the growth [9] was 99.6%. For the same compound, the growth [10] was 95.7%.
